Growth data for 16 compounds are collected here from PubChem BioAssay (NCI).

Each structure is given as a SMILES string. This is part of a sample that, as a whole, favours compounds with a hit. Of some 83,000 tested, about 20% had one in any assay.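 For each line, cells grew in 96-well plates with the test compound present at a single concentration for 48 hours.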 Unmarked numbers belong to inactive results. Activity calls are given as the source filed them. How the source made its calls: active means growth percent below 10; inactive means the rest.

Some test systems named below: NCI-H23 lung; NCI-H226 lung; NCI-H322M lung; HOP-62 NSCLC; NCI-H460 lung; NCI-H522 lung; A549/ATCC NSCLC; 786-0 renal; COLO 205 colon.
What all share (test): NCI-60 one-dose screen, 48 h (100 = growth as untreated, 0 = no growth, -100 = all killed)
Holding throughout (conditions): 10 µM unless noted

Consider `O=C(Nc1ccc([N+](=O)[O-])cc1)c1cc2ccccc2cc1O`, for which the growth in the assay with NCI-H23 lung was -35.7% (active); with NCI-H226 lung, 1.68% (active); with NCI-H322M lung it was 3.46% (active); in the assay on HOP-62 NSCLC, 13%; with NCI-H460 lung, -33% (active); in the assay with NCI-H522 lung, -31.5% (active). For the same compound, the values for the growth in the assay on A549/ATCC NSCLC, in the assay on 786-0 renal and with COLO 205 colon were -6.53% (active), -24.2% (active) and 67.8%, respectively.

For `CN1CCCN(CCNc2nccc(-c3c(-c4cccc(O)c4)nc4sccn34)n2)S1(=O)=O`, the growth is 67.1% in the assay on NCI-H23 lung; 72.4% in the assay on NCI-H226 lung; 47.9% with NCI-H322M lung; 84.4% with HOP-62 NSCLC; 40.2% in the assay with NCI-H460 lung; 59.3% with NCI-H522 lung. Further, the results for the growth with A549/ATCC NSCLC, in the assay on 786-0 renal and in the assay on COLO 205 colon were 45.8%, 42.2% and 29.3%, respectively.

`CC1CCCN(CCCCOc2ccc(-c3ccc(C#N)cc3)cc2)C1` (centres undefined): the growth with NCI-H23 lung was 82.6%; in the assay on NCI-H226 lung, 93.4%; in the assay with NCI-H322M lung, 99.9%; with HOP-62 NSCLC, 97.7%; in the assay with NCI-H460 lung it was 99.1%; in the assay with NCI-H522 lung it was 59.6%. The growth in the assay on A549/ATCC NSCLC is 60.2%; with 786-0 renal, 90.1%; with COLO 205 colon it was 75.1%.

Turning to `O=C(/C=C/c1ccccc1)c1c[nH]c2ccccc2c1=O`, the growth with NCI-H23 lung is 9.55% (active); with NCI-H226 lung, 8.22% (active); in the assay on NCI-H322M lung it was -7.62% (active); in the assay with HOP-62 NSCLC it was 23.6%; in the assay on NCI-H460 lung it was -32.8% (active); with NCI-H522 lung it was 0.426% (active). Also, the growth is 3.17% (active) in the assay on A549/ATCC NSCLC, 4.48% (active) in the assay on 786-0 renal and 0.617% (active) in the assay with COLO 205 colon.

Turning to `CC(=O)Oc1c(Cl)c(Cl)c(Cl)c(Cl)c1Cl`, the growth was 95.3% with NCI-H23 lung; 103% in the assay with NCI-H226 lung; 92.3% in the assay with NCI-H322M lung; 95.9% in the assay with HOP-62 NSCLC; 105% in the assay on NCI-H460 lung; 90.2% in the assay with NCI-H522 lung. For the same compound, the growth was 85.9% with A549/ATCC NSCLC, 100% in the assay with 786-0 renal and 106% with COLO 205 colon.

Take `C=CC(=O)N1CN(C(=O)C=C)CN(C(=O)C=C)C1`: the growth in the assay with NCI-H23 lung was 67.4%; in the assay with NCI-H226 lung, 87%; with NCI-H322M lung, 108%; in the assay with HOP-62 NSCLC it was 88.3%; with NCI-H460 lung it was 102%; in the assay on NCI-H522 lung it was -35.4% (active). Further, the growth in the assay with A549/ATCC NSCLC was 94.6%; in the assay with 786-0 renal it was 95.7%; in the assay with COLO 205 colon it was -44.4% (active).

For the compound `CCOC(=O)c1ccc2c(c1)nc(-c1ccc(Cl)cc1)n2-c1cc(C(C)(C)C)[nH]n1`, the growth is 44.5% in the assay with NCI-H23 lung; 29.5% with NCI-H226 lung; 64.1% in the assay on NCI-H322M lung; 39.3% in the assay on HOP-62 NSCLC; 23.1% in the assay on NCI-H460 lung; 26.1% with NCI-H522 lung. Besides, the growth with A549/ATCC NSCLC was 39.9%; with 786-0 renal it was 14.1%; in the assay on COLO 205 colon, 34.7%.

With `C=C1C(=O)O[C@H]2[C@H]1CC/C(COC(=O)NCc1cccc(OC)c1)=C\CC[C@@]1(C)O[C@@H]21`, the growth is 73.4% in the assay with NCI-H23 lung; 67.3% in the assay with NCI-H226 lung; 90.6% with NCI-H322M lung; 65.6% in the assay on HOP-62 NSCLC; 55% in the assay on NCI-H460 lung; -70.3% (active) with NCI-H522 lung. In addition, the growth is 50.7% in the assay with A549/ATCC NSCLC, -48.9% (active) with 786-0 renal and -71.3% (active) in the assay on COLO 205 colon.

With `COc1ccccc1CNCCCN1C(=O)c2ccc3c4c(ccc(c24)C1=O)C(=O)N(CCCNCCCN)C3=O`, the growth in the assay with NCI-H23 lung was -63.4% (active); with NCI-H226 lung, 38.7%; in the assay on NCI-H322M lung, 1.95% (active); with HOP-62 NSCLC, 11.6%; in the assay with NCI-H460 lung, -26.5% (active); in the assay with NCI-H522 lung it was -75.6% (active). The growth in the assay on A549/ATCC NSCLC is 9.81% (active); in the assay on 786-0 renal, 11%; in the assay with COLO 205 colon, -87.8% (active).

For `Cn1cnc([N+](=O)[O-])c1S(=O)(=O)Oc1cccc2ccccc12`, the growth was 85.5% with NCI-H23 lung; 88.1% in the assay with NCI-H226 lung; 104% with NCI-H322M lung; 84.6% in the assay on HOP-62 NSCLC; 106% in the assay on NCI-H460 lung; -84.3% (active) in the assay with NCI-H522 lung. The growth with A549/ATCC NSCLC was 98.4%; in the assay on 786-0 renal it was 62.7%; in the assay with COLO 205 colon it was -89.7% (active).

Take `N=c1nc(N2CCCCC2)cc(N)n1O`: the growth in the assay on NCI-H23 lung is 115%; with NCI-H226 lung it was 92.7%; with NCI-H322M lung, 126%; with HOP-62 NSCLC, 101%; in the assay on NCI-H460 lung, 113%; in the assay on NCI-H522 lung, 103%. The figures for the growth with A549/ATCC NSCLC, in the assay on 786-0 renal and in the assay on COLO 205 colon were 103%, 117% and 106%, respectively.

With `CCOC(=O)Nc1ccc2nc(Sc3ccc(Cl)cc3)sc2c1`, the growth in the assay on NCI-H23 lung is 54.2%; with NCI-H226 lung it was 58.8%; in the assay with NCI-H322M lung, 44.6%; in the assay on HOP-62 NSCLC, 35.1%; in the assay with NCI-H460 lung it was 25%; in the assay on NCI-H522 lung, 28.3%. For the same compound, the growth was 42.5% with A549/ATCC NSCLC, 49.5% in the assay with 786-0 renal and -26.4% (active) in the assay with COLO 205 colon.

For the compound `COC(=O)c1ccc2c(c1)nc(-c1ccc(Cl)cc1)n2-c1cc(C(C)(C)C)[nH]n1`, the growth in the assay on NCI-H23 lung was 60.7%; with NCI-H226 lung it was 94.3%; in the assay with NCI-H322M lung it was 92.5%; with HOP-62 NSCLC, 116%; with NCI-H460 lung it was 45.1%; with NCI-H522 lung, 38%. The growth in the assay with A549/ATCC NSCLC is 47.2%; with 786-0 renal it was 46%; in the assay on COLO 205 colon, 112%.

As to `Oc1ccc(-c2nnc3c4[nH]ccc4ncn23)cc1`, the growth with NCI-H23 lung is 91.5%; in the assay on NCI-H226 lung, 100%; with NCI-H322M lung, 98.2%; in the assay on HOP-62 NSCLC, 100%; in the assay on NCI-H460 lung, 90.1%; in the assay with NCI-H522 lung, 81.5%. Further, the growth is 93.7% with A549/ATCC NSCLC, 95.6% in the assay on 786-0 renal and 105% in the assay on COLO 205 colon.

On to `COc1cnc2c(c1)C(=O)c1c-2n(CCCN2CCN(C)CC2)c(=O)c2cc(Cl)ccc12`, for which the growth was 47.9% in the assay on NCI-H23 lung; 30.4% with NCI-H226 lung; 49.3% in the assay with NCI-H322M lung; 20.5% in the assay on HOP-62 NSCLC; 6.14% (active) with NCI-H460 lung; 11.7% in the assay with NCI-H522 lung. In addition, the values for the growth in the assay with A549/ATCC NSCLC, in the assay with 786-0 renal and in the assay on COLO 205 colon were 37.7%, 21.3% and 31.3%, respectively.

For the compound `CC(=O)c1ccc(Br)c([N+](=O)[O-])c1`, the growth with NCI-H23 lung is 106%; in the assay on NCI-H226 lung it was 112%; with NCI-H322M lung, 107%; with HOP-62 NSCLC, 109%; with NCI-H460 lung, 109%; in the assay with NCI-H522 lung, 27.6%. Also, the values for the growth with A549/ATCC NSCLC, in the assay with 786-0 renal and in the assay with COLO 205 colon were 100%, 95.4% and 127%, respectively.
